PubChem BioAssay (EPA / NIEHS)
Where “and” joins values, the source holds several entries; their conditions need not be identical. Equal values may be shown once. Results filed as inconclusive are left out. More than one record can exist for a structure, and the calls need not agree. Calls of active or inactive are those of the source. The calls were made as follows: active = hit-call score of the fitted dose curve at least 0.9, where 1 is the maximum; inconclusive = response in the unintended direction; inactive = score below 0.9.

Assays:
[1] = tested on: zebrafish Estrogen Receptor (ER2b), gene 317733; assay: ATG_zfER2b_XSP2: Attagene TRANS-FACTORIAL Multi-Species (XSP2) HepG2 Assay for zebrafish Estrogen Receptor (ER2b) (AID 2283823);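 also: fitted upward as reporter gain over DMSO so potency reflects activation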
Method in brief: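 Transfect HepG2 with GAL4-UAS reporter constructs; dose chemicals, 24 h; isolate RNA, RT-PCR, FAM-label, HpaI digest; capillary electrophoresis. Gain-of-signal vs DMSO.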

[2] = target: Estrogen receptor (Homo sapiens) (UniProt P03372); assay: ATG_hERa_XSP2: Attagene TRANS-FACTORIAL Multi-Species (XSP2) HepG2 Assay for human Estrogen Receptor (ERa) (AID 2283827)
Sequence of Estrogen receptor (Homo sapiens) (P03372 whole entry, looked up, the tested form may be a part): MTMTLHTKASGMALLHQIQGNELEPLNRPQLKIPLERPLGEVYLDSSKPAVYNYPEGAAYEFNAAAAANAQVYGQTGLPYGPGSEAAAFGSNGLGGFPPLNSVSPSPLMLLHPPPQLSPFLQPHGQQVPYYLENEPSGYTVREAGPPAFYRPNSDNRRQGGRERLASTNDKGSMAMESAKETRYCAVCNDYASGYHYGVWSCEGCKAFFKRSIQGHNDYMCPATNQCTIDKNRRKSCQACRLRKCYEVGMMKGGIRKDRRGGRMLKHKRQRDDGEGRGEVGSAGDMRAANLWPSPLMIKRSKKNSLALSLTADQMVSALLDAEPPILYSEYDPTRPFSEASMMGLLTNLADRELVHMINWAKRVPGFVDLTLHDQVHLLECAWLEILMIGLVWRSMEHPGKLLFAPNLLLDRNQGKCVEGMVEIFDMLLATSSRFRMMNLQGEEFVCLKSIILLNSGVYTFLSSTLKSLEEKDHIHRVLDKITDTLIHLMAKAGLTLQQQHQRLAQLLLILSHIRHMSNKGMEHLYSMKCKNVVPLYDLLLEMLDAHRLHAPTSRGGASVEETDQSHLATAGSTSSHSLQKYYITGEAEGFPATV
Method in brief: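 Trans-activation of exogenous human ERa-Gal4 chimera read in HepG2 as reporter transcript after 24 h exposure; medium included 3 nM 6-alpha-fluorotestosterone and 1.5 nM norgestrel. Quantified by RT-PCR with capillary electrophoresis, positive-direction fitting against DMSO.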

[3] = tested on: frog Estrogen Receptor (ER2), gene 100174814; assay: ATG_frER2_XSP2: Attagene TRANS-FACTORIAL Multi-Species (XSP2) HepG2 Assay for frog Estrogen Receptor (ER2) (AID 2283828)
Method in brief: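 Cells were transfected with reporter constructs under GAL4-UAS control, dosed with chemicals for 24 h, then lysed for RNA; the frog ER2-driven reporter mRNA was quantified by capillary electrophoresis of labeled PCR fragments, with activity fitted upward from DMSO.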

[4] = target: Peroxisome proliferator-activated receptor gamma (Homo sapiens) (UniProt P37231); assay: ATG_hPPARg_XSP2: Attagene TRANS-FACTORIAL Multi-Species (XSP2) HepG2 Assay for human Peroxisome Proliferator-activated Receptor gamma (PPARg) (AID 2283829);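 also: actives raise reporter mRNA above DMSO so AC50 reflects PPARg activation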
Sequence of Peroxisome proliferator-activated receptor gamma (Homo sapiens) (P37231 whole entry, looked up, the tested form may be a part): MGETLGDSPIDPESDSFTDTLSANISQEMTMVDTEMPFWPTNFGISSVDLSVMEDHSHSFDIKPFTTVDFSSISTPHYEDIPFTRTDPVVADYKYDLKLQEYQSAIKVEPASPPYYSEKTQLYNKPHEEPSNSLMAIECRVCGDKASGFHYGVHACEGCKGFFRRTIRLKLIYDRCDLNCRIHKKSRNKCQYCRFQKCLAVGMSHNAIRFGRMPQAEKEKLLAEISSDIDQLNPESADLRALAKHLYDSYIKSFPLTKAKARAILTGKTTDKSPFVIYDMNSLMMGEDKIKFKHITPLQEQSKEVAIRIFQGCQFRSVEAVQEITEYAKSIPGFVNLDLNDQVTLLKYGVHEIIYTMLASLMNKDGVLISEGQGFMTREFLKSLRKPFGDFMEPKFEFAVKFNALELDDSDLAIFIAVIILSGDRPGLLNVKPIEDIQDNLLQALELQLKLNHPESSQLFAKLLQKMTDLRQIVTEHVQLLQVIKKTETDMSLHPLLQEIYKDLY
Method in brief: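 Transient MRTU transfection, HepG2; TRANS format (exogenous NR-Gal4 chimeras). 24 h chemical exposure with 3 nM 6-alpha-fluorotestosterone and 1.5 nM norgestrel present. Readout: reporter mRNA via RT-PCR/CE fluorescence, up-direction vs DMSO.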

[5] = target: mouse Peroxisome Proliferator-activated Receptor gamma (PPARg), Pparg (gene 19016) (UniProt P37238); assay: ATG_mPPARg_XSP2: Attagene TRANS-FACTORIAL Multi-Species (XSP2) HepG2 Assay for mouse Peroxisome Proliferator-activated Receptor gamma (PPARg) (AID 2283830);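 also: hits are gains in reporter mRNA above DMSO so AC50 marks activation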
Sequence of mouse Peroxisome Proliferator-activated Receptor gamma (PPARg), Pparg (gene 19016) (P37238 whole entry, looked up, the tested form may be a part): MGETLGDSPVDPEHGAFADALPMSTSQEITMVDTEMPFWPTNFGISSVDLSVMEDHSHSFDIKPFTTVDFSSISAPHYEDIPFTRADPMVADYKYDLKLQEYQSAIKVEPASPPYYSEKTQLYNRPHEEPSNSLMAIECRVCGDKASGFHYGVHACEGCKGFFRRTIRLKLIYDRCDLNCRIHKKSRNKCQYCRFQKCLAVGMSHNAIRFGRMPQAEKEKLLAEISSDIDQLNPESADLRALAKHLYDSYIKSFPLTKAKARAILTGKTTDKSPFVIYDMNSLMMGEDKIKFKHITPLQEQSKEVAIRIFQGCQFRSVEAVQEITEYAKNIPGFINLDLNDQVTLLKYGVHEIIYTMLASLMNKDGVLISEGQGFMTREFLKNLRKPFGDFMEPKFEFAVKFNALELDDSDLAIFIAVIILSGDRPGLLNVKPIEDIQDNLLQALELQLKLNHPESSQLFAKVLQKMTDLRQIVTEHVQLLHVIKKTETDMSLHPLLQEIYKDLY
Method in brief: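 Multiplexed TRANS reporter readout: after 24 h chemical exposure of transfected HepG2 cells (with 3 nM 6-alpha-fluorotestosterone, 1.5 nM norgestrel present), RNA reverse-transcribed, amplified, 6-FAM-labelled and resolved by capillary electrophoresis; mouse PPARg-Gal4 induction scored against DMSO.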

[6] = target: Nuclear receptor subfamily 1 group I member 2 (Mus musculus) (UniProt O54915); assay: ATG_mPXR_XSP2: Attagene TRANS-FACTORIAL Multi-Species (XSP1) HepG2 Assay for mouse Pregnane X Receptor (PXR) (AID 2283831)
Sequence of Nuclear receptor subfamily 1 group I member 2 (Mus musculus) (O54915 whole entry, looked up): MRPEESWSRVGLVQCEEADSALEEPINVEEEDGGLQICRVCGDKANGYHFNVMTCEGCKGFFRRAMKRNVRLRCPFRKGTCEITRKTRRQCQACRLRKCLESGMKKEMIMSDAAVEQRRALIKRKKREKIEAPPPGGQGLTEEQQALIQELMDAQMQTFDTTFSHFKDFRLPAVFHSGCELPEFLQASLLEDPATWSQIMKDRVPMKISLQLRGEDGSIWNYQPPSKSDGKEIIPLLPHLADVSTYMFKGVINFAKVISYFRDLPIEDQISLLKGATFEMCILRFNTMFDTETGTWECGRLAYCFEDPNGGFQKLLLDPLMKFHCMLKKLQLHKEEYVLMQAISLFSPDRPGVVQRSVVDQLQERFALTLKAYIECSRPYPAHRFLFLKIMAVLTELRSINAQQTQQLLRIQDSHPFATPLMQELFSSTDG
Protocol: (§1) ATG_XSP2_multi-species_TRANS is a cell-based, multiplexed assay created by modifying the existing Attagene TRANS-FACTORIAL system to include a panel of nuclear receptors from some or all the following species: human (Homo sapiens), mouse (Mus musculus), frog (Xenopus laevis), zebrafish (Danio rerio), chicken (Gallus gallus), and turtle (Chrysemys picta). The ECOTOX-FACTORIAL format uses HepG2, a human liver cell line, with measurements taken at 24 hours after chemical dosing in a 24-well plate. Xsp2 included 3 nM 6-alpha-fluorotestosterone and 1.5 nM norgestrel to stimulate the androgen receptor.ATG_mPXR_XSP2 is one of 29 assay components measured or calculated from the ATG_XSP2_multi-species_TRANS assay. It is designed to make measurements of mRNA induction, a form of inducible reporter, as detected with fluorescence intensity signals by Reverse transcription polymerase chain reaction (RT-PCR) and Capillary electrophoresis technology.The assay endpoint ATG_mPXR_XSP2 was analyzed in the positive analysis fitting direction relative to DMSO as the negative control and baseline of activity. Using a type of inducible reporter, measures of mRNA for gain-of-signal activity can be used to understand the reporter gene at the transcription factor-level as they relate to the gene PXR. Furthermore, this assay endpoint can be referred to as a primary readout, because this assay has produced multiple assay endpoints where this one serves a reporter gene function. To generalize the intended target to other relatable targets, this assay endpoint is annotated to the nuclear receptor intended target family, where the subfamily is non-steroidal.
(§2) Human liver HepG2 cells are transiently transfected with multiple reporter transcription units (MRTUs) in 6-well plates using FuGene 6 reagent (Roche; 3 ml FuGene/1 mg DNA). The MRTU constructs are regulated by a cis-regulating element (promoter). […] A major difference between the CIS and TRANS system is that in CIS activities of endogenous TFs are measured, whereas the TRANS assay evaluates changes in activities of exogenous, chimeric NR-Gal4 proteins. […] At the end of 24 hour incubation, total RNA was isolated using TriZol reagent (Invitrogen). The isolated RNA is then reverse-transcribed using oligo(dT) primer and Mo-MLV reverse transcriptase (Invitrogen) with DNAse I (Ambion) treatment for 30 min. The one-tenth of the produced cDNA was amplified by PCR using Taq DNA polymerase (Invitrogen) and two reporter sequence-specific primers. The PCR products were fluorescently labeled by primer extension with 6-arboxyfluorescein (6-FAM) 5'-labeled reporter sequence-specific primer (2 min at 95 C, 20 s at 68 C and 10 min at 72 C) and these products were digested with 5U of HpaI (New England Biolabs) for 2h at 37 C. The fragments were purified using Qiaquick PCR columns (Qiagen), analyzed on an ABI 3130xL genetic analyzer (Applied Biosystems) with peak positions identified by using a set of X-rhodamine (ROX)-labeled MapMarker1000 molecular weight standards (BioVentures). The raw capillary electrophoresis data was processed using Attagraph software (Attagene).

[7] = target: zebrafish Thyroid Hormone Receptor alpha (TRa), thraa (gene 30670) (UniProt Q98867); assay: ATG_zfTRa_XSP2: Attagene TRANS-FACTORIAL Multi-Species (XSP1) HepG2 Assay for zebrafish Thyroid Hormone Receptor alpha (TRa) (AID 2283832);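 also: actives raise zebrafish TRa-Gal4 reporter transcript above DMSO baseline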
Sequence of zebrafish Thyroid Hormone Receptor alpha (TRa), thraa (gene 30670) (Q98867 whole entry, looked up, the tested form may be a part): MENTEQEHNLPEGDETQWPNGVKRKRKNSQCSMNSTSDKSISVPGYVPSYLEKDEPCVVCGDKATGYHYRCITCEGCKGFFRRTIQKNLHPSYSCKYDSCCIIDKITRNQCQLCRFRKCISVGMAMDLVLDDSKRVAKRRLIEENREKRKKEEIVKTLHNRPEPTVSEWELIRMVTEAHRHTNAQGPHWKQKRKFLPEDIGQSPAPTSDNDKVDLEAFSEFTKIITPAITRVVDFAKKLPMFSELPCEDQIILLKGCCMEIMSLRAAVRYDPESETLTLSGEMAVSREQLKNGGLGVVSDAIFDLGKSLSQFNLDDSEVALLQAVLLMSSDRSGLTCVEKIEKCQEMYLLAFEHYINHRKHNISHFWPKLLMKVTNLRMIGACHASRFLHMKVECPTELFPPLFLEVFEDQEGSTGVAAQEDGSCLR
Method in brief: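 Multiplexed TRANS reporter format in HepG2; the medium also contained 3 nM 6-alpha-fluorotestosterone and 1.5 nM norgestrel. Reporter mRNA after 24 h read by RT-PCR and capillary electrophoresis, scored as induction over DMSO.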

[8] = tested on: zebrafish Peroxisome Proliferator-activated Receptor gamma (PPARg), gene 557037; assay: ATG_zfPPARg_XSP2: Attagene TRANS-FACTORIAL Multi-Species (XSP2) HepG2 Assay for zebrafish Peroxisome Proliferator-activated Receptor gamma (PPARg) (AID 2283833);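 also: reporter mRNA from a zebrafish PPARg GAL4 chimera measured by RT-PCR and capillary electrophoresis; actives increase reporter signal over DMSO so AC50 reflects activation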
Protocol: as §1, with “receptor.ATG_zfPPARg_XSP2” for “receptor.ATG_mPXR_XSP2”, “ATG_zfPPARg_XSP2” for “ATG_mPXR_XSP2”, “PPARg.” for “PXR.”
as §2

[9] = ATG_M_32_XSP2: Attagene TRANS-FACTORIAL Multi-Species (XSP2) HepG2 Assay for M19 Transcription Factor (Internal Marker) (AID 2283826)
Method in brief: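 Read-out: fluorescent reporter mRNA fragments resolved by capillary electrophoresis after RT-PCR, gain-of-signal versus DMSO baseline. Cells were human HepG2 carrying transfected multi-reporter units, exposed 24 h. Medium contained 3 nM 6-alpha-fluorotestosterone plus 1.5 nM norgestrel.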

[10] = tested on: frog Androgen Receptor (AR), gene 399456; assay: ATG_frAR_XSP2: Attagene TRANS-FACTORIAL Multi-Species (XSP2) HepG2 Assay for frog Androgen Receptor (AR) (AID 2283824);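 also: reporter mRNA from GAL4-UAS units driven by Xenopus AR-Gal4 chimera; actives raise reporter signal above DMSO so AC50 reflects agonist-like induction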
Method in brief: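 Reporter transcript induction, read by RT-PCR with fluorescent capillary electrophoresis, in human liver HepG2 cells carrying an exogenous Xenopus AR-Gal4 fusion and GAL4-driven reporters; chemical exposure 24 hours, activity scored upward against DMSO controls.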

| Compound | AC50 [1] | AC50 [2] | AC50 [3] | AC50 [4] | AC50 [5] | outcome [6] | outcome [7] | outcome [8] | outcome [9] | outcome [4] | outcome [5] | AC50 [8] | AC50 [10] | outcome [10] | AC50 [6] |
| --- | --- | --- | --- | --- | --- | --- | --- | --- | --- | --- | --- | --- | --- | --- | --- |
| CCCCc1ccc(O)cc1 | 12.5 µM (active) and 5.32 µM (active) | 4.58 µM (active) and 3.47 µM (active) | 4.69 µM (active) and 2.33 µM (active) | 100 µM (active) | 74.6 µM (active) and 93.5 µM (active) | inactive | inactive | inactive | – | – | – | – | – | – | – |
| CC(C)(C)c1ccc(O)cc1 | 34.3 µM (active) and 13.7 µM (active) | – | 14.9 µM (active) and 6.96 µM (active) | – | – | – | inactive | inactive | inactive | inactive | inactive | – | – | – | – |
| CCC(C)(C)c1ccc(O)cc1 | 13.9 µM (active) and 3.03 µM (active) | 6.43 µM (active) and 3.44 µM (active) | 27.9 µM (active) and 3.07 µM (active) | – | – | inactive | inactive | – | inactive | inactive | inactive | 165 µM (active) and 100 µM (active) | – | – | – |
| O=S(=O)(c1ccc(O)cc1)c1ccc(O)cc1 | 6.5 µM (active) and 3.07 µM (active) | 1.87 µM (active) and 2.38 µM (active) | 26.9 µM (active) and 5.73 µM (active) | 8.88 µM (active) and 28.6 µM (active) | 33.1 µM (active) and 63.1 µM (active) | inactive | inactive | – | – | – | – | – | 8.07 µM (active) | inactive | – |
| O=P(Oc1ccccc1)(Oc1ccccc1)Oc1ccccc1 | 7.88 µM (active) | 1.44 µM (active) | 2.82 µM (active) | 4.79 µM (active) | 5.79 µM (active) | – | inactive | – | inactive | – | – | 9.78 µM (active) | – | – | 0.303 µM (active) |
| c1ccc2c(c1)Nc1ccccc1S2 | 52.1 µM (active) and 27.9 µM (active) | 12.7 µM (active) and 8.42 µM (active) | 16.7 µM (active) and 5.21 µM (active) | 22.2 µM (active) and 21.7 µM (active) | 27.6 µM (active) and 21.1 µM (active) | inactive | inactive | inactive | – | – | – | – | – | – | 4.49 µM (active) |
